Compounds without any hit were thinned out: in the full panel of roughly 83,000, 20% have a hit.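 Assay: single dose, 48 h. Readout: percent growth (0 = no net growth; negative = cell death). Active: <10.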 Unmarked numbers belong to inactive results. Activity calls are given as the source filed them.

Consider eight compounds from PubChem BioAssay (NCI).

Holding throughout (test): NCI-60 one-dose screen, 48 h (100 = growth as untreated, 0 = no growth, -100 = all killed)
Conditions in all cases: 10 µM unless noted

Assay [1] relates to HCT-15 colon.
In assay [2] the test system is HT29 colon.
Assay [3] deals with SNB-75 CNS.
Assay [4] concerns SNB-19 CNS.
Assay [5] deals with U251 CNS.
The test system of assay [6] is PC-3 prostate.
For assay [7], the system named is SK-MEL-5 melanoma.
For assay [8], the system named is UACC-62 melanoma.
Assay [9] has as its system LOX IMVI melanoma.
The subject of assay [10] is SK-MEL-28 melanoma.
The subject of assay [11] is SK-MEL-2 melanoma.
For assay [12], the system named is EKVX NSCLC.
In assay [13] the test system is SN12C renal.
Assay [14] has as its system UO-31 renal.
In assay [15] the test system is TK-10 renal.
The subject of assay [16] is CAKI-1 renal.
The subject of assay [17] is CCRF-CEM leukemia.
For assay [18], the system named is MOLT-4 leukemia.
In assay [19] the test system is A498 renal.
For assay [20], the system named is ACHN renal.

In the case of `CC(=O)OC1CCC2(C)C(CCC3C4CC=C(C(C)=O)C4(C)OC(=O)CC32)C1` (centres undefined), the growth in assay [1] is 5.27% (active); in assay [2] it was -59.4% (active); in [3], 95%; in [4] it was 94.6%; in assay [5] it was 54.8%; in assay [6], 73.2%. Also, the growth in assay [7] is 54.7%; in [8], 37.8%; in [9], -19.9% (active); in assay [10], 4.51% (active); in assay [11] it was 17.7%; in [12], 87.2%. Also, the growth in assay [13] was 57.8%; in assay [14] it was 21.3%; in [15], -20.2% (active); in assay [16] it was 39.4%; in assay [17], -27.5% (active); in assay [18], -37.1% (active).
For `CCOC(=O)c1ccc(Nc2ccnc(SCC(=O)c3ccc(C#N)cc3)n2)cc1`, the growth is 75.8% in [1]; 76.2% in [2]; 102% in assay [3]; 89.9% in assay [4]; 84.8% in assay [5]; 39.6% in [6]. The growth in [7] is 37.5%; in assay [8] it was 39.3%; in [9], 80.3%; in [10], 80.8%; in assay [11], 71.1%; in assay [12], 73.4%. For the same compound, the growth in assay [13] was 73.8%; in [14] it was 48%; in assay [15] it was 90.4%; in assay [16] it was 57.1%; in [19] it was 50.2%; in [17], 17.5%. Further, the growth in assay [18] is 16.3%.
Consider `CCCC1C(C(=O)OCC)=C(N)Oc2cc(O)ccc21` (centres undefined), for which the growth in assay [1] was 96.7%; in assay [2], 97.8%; in assay [3] it was 76.9%; in [4] it was 103%; in assay [5] it was 104%; in assay [6], 77.5%. Moreover, the growth in [7] is 96.5%; in assay [8], 94.8%; in assay [9] it was 90.4%; in [10], 114%; in assay [11], 99%; in assay [12] it was 80.6%. Further, the growth in assay [13] was 103%; in [14], 70.7%; in [15] it was 105%; in assay [20], 94.1%; in assay [19] it was 109%; in assay [17], 99.7%. In addition, the growth in [18] is 89%.
In the case of `COc1ccc(C2CC(c3cccc(Nc4ccncc4)c3)=NN2c2ccc(Cl)cc2)cc1` (centres undefined), the growth in assay [1] was -53.3% (active); in [2], -20.2% (active); in assay [3] it was 54.9%; in [4], 90.4%; in assay [5] it was -40% (active); in [6] it was 30.9%. Also, the growth in assay [7] was 61.3%; in assay [8] it was 97%; in assay [9], -80.5% (active); in assay [10], -80.7% (active); in assay [11], 80.4%; in assay [12] it was 83.8%. The growth in assay [13] was 63.7%; in assay [14], 47.6%; in [15] it was 59.1%; in [16], 24.5%; in assay [19] it was 70.1%; in assay [17], 4.44% (active). The growth in assay [18] was -7.16% (active).
Turning to `C=C(C)[C@@H]1CC[C@]2(C(=O)O)CC[C@]3(C)[C@H](CC[C@@H]4[C@@]5(C)C[C@@H](CC#Cc6ccc(Br)cc6)C(=O)C(C)(C)[C@@H]5CC[C@]43C)[C@@H]12`, the growth in [1] is 65.6%; in assay [2], 30.7%; in [3], 70.9%; in [4], 40.7%; in assay [5], 3.58% (active); in assay [6], 28.7%. Moreover, the growth in assay [7] is 68.6%; in [8], -29% (active); in assay [9], 52%; in assay [10], -35.5% (active); in assay [11] it was -12.6% (active); in assay [12] it was 52.1%. For the same compound, the growth in [13] is 4.51% (active); in [14] it was 68%; in assay [15], 62%; in assay [20], 65%; in assay [19], -4.41% (active); in [17] it was 28.9%. For the same compound, the growth in assay [18] was 31.9%.
With `COc1cc(NCC(O)CN(CC(C)C)CC(C)C)c2nc(C)ccc2c1` (centres undefined), the growth was 84.8% in assay [1]; 80.2% in assay [2]; 97.9% in assay [3]; 96% in assay [4]; 91.3% in assay [5]; 75.3% in assay [6]. In addition, the growth in assay [7] was 93.5%; in assay [8] it was 88.9%; in assay [9], 90.1%; in assay [10] it was 100%; in assay [11], 99%; in [12], 79.8%. In addition, the growth was 92.3% in assay [13]; 66.9% in [14]; 105% in [15]; 74.1% in [16]; 86.2% in assay [19]; 115% in assay [17]. In addition, the growth in assay [18] is 78%.
In the case of `O=C(c1ccccc1)N1N=C(c2ccc(-n3ccc(C(F)(F)F)n3)cc2)CC1c1ccc[nH]1` (centres undefined), the growth was 70.6% in assay [1]; 87.1% in assay [2]; 80.6% in assay [3]; 92.7% in assay [4]; 86% in assay [5]; 83.3% in [6]. The growth was 101% in assay [7]; 89.6% in [8]; 80% in [9]; 92.2% in assay [10]; 97.7% in assay [11]; 88.9% in assay [12]. The growth in assay [13] is 98.1%; in assay [14], 77.8%; in [15], 80.8%; in [16], 84.1%; in assay [17] it was 85.6%.
Consider `COc1ccc(C(=O)/C=C/c2cn(Cc3ccc(Cl)cc3)c3ccccc23)cc1`, for which the growth in [1] was 39.7%; in assay [2] it was 22.8%; in assay [3], 76.9%; in assay [4] it was 82.4%; in assay [5] it was 59.6%; in [6], 61.3%. The growth in assay [7] was 89.1%; in [8], 31.3%; in [9] it was 49.2%; in assay [10] it was 80.6%; in assay [11], 74.6%; in [12], 89%. Also, the growth in assay [13] is 69.4%; in [14] it was 53.7%; in assay [15], 27.4%; in [16], 2.08% (active); in [19] it was -6.05% (active); in [17] it was 41.1%. The growth in assay [18] is 39.8%.
